# Results filed as inconclusive are left out. Where a call stands in place of a potency, no number is given. Calls of active or inactive are those of the source. Calls come from the whole dose curve; as a rule, active = well fitted cell-killing curve with a large enough effect in the repeat runs; inconclusive = weak or mixed curves; inactive = flat fitted curve, though single readings scatter.
# Experiment: qHTS assay to identify small molecule antagonists of the estrogen related receptor (ERR) signaling pathway from Tox21 library - cell viability counter screen (AID 1224834); note: nearly all actives have a fitted effect of over 30% in size
# Conditions: ERR reporter cells viability, CellTiter-Fluor, 17.5 h; series mostly up to 92.4 µM
# Text: National Center for Advancing Translational Sciences [NCATS]
# NIH Chemical Genomics Center [NCGC]
# U.S. Environmental Protection Agency [EPA]
# National Institutes of Environmental Health Sciences [NIEHS]
# National Toxicology Program [NTP]
# U.S. Food and Drug Administration [FDA]
# Estrogen related receptors (ERRs), the first orphan nuclear receptors discovered, play an important role in the control of cellular energy metabolism. ERRs are required for high-energy production in response to the environmental challenges. ERR-alpha was also identified as an adverse marker for breast cancer progression; ERR-alpha-positive tumors have a poor prognosis. To screen and to identify environmental compounds that perturb the ERR signaling pathways could provide valuable information for potential therapeutic or preventive measures in the treatment of metabolic disease. To differentiate true ERR antagonists or agonist from cytotoxic substances, the assay is multiplexed with cell viability assay.
# Tox21 Assay Protocol Summary:
# The ERR cells were dispensed at 2,000 cells/5 ul/well in 1536-well white plates using a Multidrop dispenser. After the assay plates were incubated at a 37 C/5% CO2 incubator for 6 hours, 23 nL of compounds dissolved in DMSO, positive and negative controls or DMSO only was transferred to the assay plate by a pin tool. The plates were incubated at 37 C for 17.5 hours. 1 ul/well of CellTiter-Fluor reagent was added into the assay plates using a Flying Reagent Dispenser. After 30-minute incubation at 37 C/5% CO2, the fluorescence intensity in the plates was measured using a ViewLux plate reader.
# Potency is the fitted concentration of half-maximal effect.
SMILES,Potency,"viability change, negative = cytotoxic"
C=CCCCCCCC=C,inactive,
CC(=O)C=O,inactive,
CC1=CP(=O)(c2ccccc2)CC1 (stereo not given),inactive,
NC(=O)c1ccccc1N,inactive,
CCOC(=O)CN,inactive,
CCOC(=O)COc1ccc(C)cc1,inactive,
COc1cccc(O)c1,inactive,
O=C1OC(=O)c2ccc3c4c(ccc1c24)C(=O)OC3=O,inactive,
OCCCCl,inactive,
C=CC(C)C#N (stereo not given),inactive,
OCCCS,inactive,
CNC(=S)NN,15.4 µM (active),
CCN(CC)CCSC(=O)C(c1ccccc1)c1ccccc1,inactive,
CCc1ccc(C)nc1,inactive,
Cc1cc(C)c(C=O)c(C)c1,inactive,
CC(=O)Nc1ccc(O)cc1,inactive,
CCC(C)c1ccccc1 (stereo not given),inactive,
CNC(=O)c1cc(Oc2ccc(NC(=O)Nc3ccc(Cl)c(C(F)(F)F)c3)cc2)ccn1,26.6 µM (active),
C(=C/c1ccccc1)/c1ccccc1,inactive,
C/C=C/c1ccc(OC)c(OC)c1,inactive,

SMILES,Potency,"viability change, negative = cytotoxic"
S=P(N1CC1)(N1CC1)N1CC1,inactive,
C/C=C/CO,inactive,
O=C1c2c(O)ccc(O)c2C(=O)c2c(NCCNCCO)ccc(NCCNCCO)c21,3.35 µM (active),
CCOC(=O)[C@@](C)(N)Cc1ccc(O)c(O)c1,inactive,
C=CC/C=C/C/C=C/C/C=C/C,inactive,
C[Si](C)(C)Cl,inactive,
CC(=O)O[C@@H]1C[C@@H]2CC[C@@]1(C)C2(C)C,inactive,
CCCCCCCCCCCCN(CCO)CCO,68.3 µM (active),
O=C1OC(OC(=O)c2cccnc2Nc2cccc(C(F)(F)F)c2)c2ccccc21 (stereo not given),inactive,
CS(C)(=O)=O,inactive,
ClC/C=C\CCl,inactive,
Cc1c(-c2ccc(O)cc2)n(Cc2ccc(OCCN3CCCCCC3)cc2)c2ccc(O)cc12,29.8 µM (active),
CN(C)CCN1CCOCC1,inactive,
Cc1cccc(C)c1NC(=O)CN1CCN(CCCC(c2ccc(F)cc2)c2ccc(F)cc2)CC1,21.1 µM (active),
CCN1CCN(c2cc(-c3ccc(F)cc3)c3c(n2)CCCCCC3)CC1,,0.165% [at 19 µM] (inactive)
O=C(Nc1ccc(Cl)cc1)Nc1ccc(Cl)c(C(F)(F)F)c1,11.9 µM (active),
CCCCCCOc1cc(C)c(O)c(C)c1C,61.9 µM (active),
C=CC(=O)OCCOCC(CC)(COCCOC(=O)C=C)COCCOC(=O)C=C,16 µM (active),
O=C=NCc1cccc(CN=C=O)c1,,0.396% [at 19 µM] (inactive)
CCc1cccc(C)c1,inactive,

# Reference: PubChem BioAssay (Tox21)
